The text below walks through data of PubChem BioAssay (Tox21).

Records with an inconclusive call do not appear. Entries that show only a call come without a potency. The source made the active and inactive calls. The call rests on the fitted dose curve; in most records, active means well fitted cell-killing curve with a large enough effect in the repeat runs; inconclusive means weak or mixed curves; inactive means no such curve, though single readings can be large or run the other way.
Potency means the concentration at half of the fitted maximal effect.

This assay is described as follows: qHTS assay to identify small molecule antagonists of the peroxisome proliferator-activated receptor delta (PPARd) signaling pathway - cell viability counter screen (AID 743213). Further: nearly all actives have a fitted effect of over 50% in size. The conditions noted are these: PPARd-bla HEK293H viability, CellTiter-Glo luminescence, 17 h; series mostly up to 62 µM. The essentials:
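Luminescence from CellTiter-Glo, added after the bla read and incubated 30 min at room temperature, gives viability of HEK293H PPARd-bla cells exposed to compounds for 17 h at 37 C with 300 nM L165041.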
On to `CC(COc1ccc(C(C)(C)C)cc1)OS(=O)OCCCl` (stereo not drawn), for which the Potency entry was “inactive”.
As to `CN(C)CCOC1=Cc2ccccc2Sc2ccc(Cl)cc21`, the Potency was 26.6 µM (active).
The value for `CCCC(=O)O[C@]1(C(=O)COC(=O)CC)CC[C@H]2[C@@H]3CCC4=CC(=O)CC[C@]4(C)[C@H]3[C@@H](O)C[C@@]21C` was “inactive”; that for `O=C(O)c1ccccc1NCCc1ccccc1` was “inactive”.
The value for `CCC(C)(C)C1CCC(O)CC1` (stereo not drawn) was “inactive”; that for `O=C(N[C@@H](c1ccccc1)[C@@H]1CCCCN1)c1cccc(C(F)(F)F)c1Cl` was 27.5 µM (active); that for `COC(=O)CC(=O)C(C)(C)C` was “inactive”.
To `CC(=O)[C@H]1CC[C@H]2[C@@H]3C[C@H](C)C4=CC(=O)CC[C@]4(C)[C@H]3[C@@H](O)C[C@]12C` belongs “inactive”; to `Fc1ccccc1[C@@H](F)COC1CCC(Nc2ncnc3[nH]ncc23)CC1` (stereo partly drawn), “inactive”.
With `CCNC(=O)N1CCN(CCCC(c2ccc(F)cc2)c2ccc(F)cc2)CC1`, the Potency result is “inactive”.
The value for `O=C(Nc1ccccc1)Nc1ccccc1` was “inactive”; that for `c1cc[c]([Bi]([c]2ccccc2)[c]2ccccc2)cc1` was “inactive”.
Regarding `CCOC(=O)N1CCC(n2c(=O)[nH]c3cc(Cl)ccc32)CC1`, the Potency result is “inactive”.
Regarding `CCn1cc(C(=O)O)c(=O)c2cc(F)c(N3CCNCC3)nc21`, the Potency result is “inactive”.
Consider `CC(=O)OCC(=O)[C@@]12OC(C)(C)O[C@@H]1C[C@H]1[C@@H]3C[C@H](F)C4=CC(=O)C=C[C@]4(C)[C@@]3(F)[C@@H](O)C[C@@]12C`, for which the Potency entry was “inactive”.
The value for `CCCCC1C(=O)N(c2ccccc2)N(c2ccc(O)cc2)C1=O` (stereo not drawn) was “inactive”; that for `CN(C)C(=O)Nc1ccc(Oc2ccc(Cl)cc2)cc1` was “inactive”.
For the molecule `Nc1ccc(Cl)cc1[N+](=O)[O-]`, the Potency result is “inactive”.
Turning to `Brc1cc(-c2ccc(Br)c(Br)c2Br)cc(Br)c1Br`, the Potency entry was “inactive”.
The value for `O=C(O)C(Cc1cc(I)c(O)c(I)c1)c1ccccc1` (stereo not drawn) was “inactive”; that for `CC(C)(C)C(=O)C(Oc1ccc(Cl)cc1)n1ccnc1` (stereo not drawn) was “inactive”.
The value for `C=CCOC(=O)/C=C\C(=O)OCC=C` was “inactive”; that for `NC(=O)N(O)[C@@H]1C=C[C@H](Oc2cccc(Oc3ccc(F)cc3)c2)C1` was “inactive”.
To `CCC(C(=O)OCCN(CC)CC)c1ccccc1` (stereo not drawn) belongs “inactive”.
`COC(=O)c1cc(S(N)(=O)=O)ccc1OC`: the Potency result is “inactive”.
The value for `COc1ccc(CCC(=O)c2c(O)cc(O[C@@H]3O[C@H](CO)[C@@H](O)[C@H](O)[C@H]3O[C@@H]3O[C@@H](C)[C@H](O)[C@@H](O)[C@H]3O)cc2O)cc1O` was “inactive”; that for `O=C(O)Cc1ccc(-c2ccccc2)cc1` was “inactive”; that for `CC(CCO)CCc1ccccc1` (stereo not drawn) was “inactive”.
To `COC(=O)c1cc(Cl)ccc1NS(=O)(=O)C(F)(F)F` belongs “inactive”; to `O=C(C(=O)c1ccccc1)c1ccccc1`, “inactive”.
The value for `Cc1oncc1C(=O)Nc1ccc(C(F)(F)F)cc1` was 49 µM (active).
As for `C[Si]1(C)O[Si](C)(C)O[Si](C)(C)O1`, the Potency result was “inactive”.
The value for `N#C/C(=C1\SCC(c2ccccc2Cl)S1)n1ccnc1` (stereo not drawn) was “inactive”.
